NALP1 inh = NALP1 inflammasome inhibitors in reconstituted yeast, colorimetric, S. cerevisiae, triplicate retest. S. cerevisiae NALP1/ASC/caspase-1 growth, X-gal OD620, 72 h. inhibition, % at 10 µM. 0.61% of 280,000 active; in the data active = inhibition mostly above about 24%, no sharp cut-off; inactive = mostly below about 32%
dFosB activator = activators of delta FosB homodimer, primary screen, biochemical, fluorescence polarization, TAMRA-CDK5 oligo, single point; activation, % at 25 µM; 0.99% of 340,000 active; purified delta FosB; percent of positive-control signal above neutral wells;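 active = mean activation above about 17%, with every replicate also reaching it, limit read from the data, passing the limit was not always enough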
EBNA-1 inhibitor = EBNA-1 DNA-binding inhibitors, primary screen, biochemical, fluorescence polarization. inhibition, % at 14.8 µM. 0.34% of 300,000 active; in the data active = inhibition above about 28%
ZTA counter = counter-screen for EBNA-1 inhibitors: inhibitors of Epstein-Barr virus ZTA. P03206. ZTA-DNA binding, fluorescence polarization. inhibition, % at 11 µM. 0.15% of 320,000 active. AID 2234; in the data active = inhibition above about 33%
Target sequence (P03206 whole entry, looked up): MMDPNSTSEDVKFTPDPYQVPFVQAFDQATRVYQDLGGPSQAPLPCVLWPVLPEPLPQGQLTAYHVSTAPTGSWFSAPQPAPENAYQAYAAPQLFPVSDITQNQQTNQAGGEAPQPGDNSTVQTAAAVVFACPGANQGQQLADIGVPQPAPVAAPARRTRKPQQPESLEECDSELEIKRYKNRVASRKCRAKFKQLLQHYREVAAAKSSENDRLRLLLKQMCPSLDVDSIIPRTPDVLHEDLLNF
PolyA inh = polyadenylation inhibitors in yeast reporter cells, primary screen, luminescence, S. cerevisiae; 0.02% of 300,000 active; activity score, % at 12 µM; AID 1875, 2009; S. cerevisiae SKY197-pL101 polyadenylation reporter, beta-gal luminescence; efflux-impaired pdr1/pdr3 knockout yeast; score 100 = 6 SD above DMSO;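 active = lowest replicate activity score at least 50, where 100 means six control SD above control mean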;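 also: yeast exposed to compound for 9 h at 30 °C; higher score means more reporter readthrough which indicates perturbed polyadenylation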
NALP3 yeast inh = NALP3 inflammasome inhibitors in reconstituted yeast, primary screen, luminescence, uHTS | AID 2825, 2010 | Yeast reconstituted NLRP3/ASC/caspase-1, beta-gal luminescence, 24 h | 0.39% of 330,000 active | inhibition, % at 10 µM;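 active = inhibition of 50% or more; inactive = inhibition below 50%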;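 also: plate controls were induced DMSO wells for no effect and uninduced yeast grown without galactose for full effect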
* = called active by the depositor; nt = no result given. Hits are enriched below; roughly 2.2% of the tested compounds scored in any of these assays.

SMILES	NALP1 inh	dFosB activator	EBNA-1 inhibitor	ZTA counter	PolyA inh	NALP3 yeast inh
O=C(CSc1nc2nn(-c3ccccc3)c(=O)c-2c2n1CCCCC2)c1ccc(O)c(O)c1	nt	-10	nt	-13	nt	15
CN1CCN(Cc2nc3ccccc3c(=O)n2Cc2nc(-c3ccccc3F)cs2)CC1	37	-6	5	6	15	nt
CCN1CCN=C1Nc1ccccc1	nt	-3	0	0	nt	0
Nn1cnnc1N/N=C/c1ccc(Cl)c([N+](=O)[O-])c1	3	-5	-20	-6	7	7
CCOC(=O)C1CCN(C(=O)c2ccc3c(=O)n4nc(Nc5cc(C)ccc5C)sc4nc3c2)CC1	-24	15	-1	9	7	6
C/C(=N\NC(=S)Nc1ccc(F)cc1)c1ccc2c(c1)OCCO2	4	-8	-4	-11	-2	22
Cc1ccc(CNC(=O)c2cccc(-n3cnnn3)c2)cc1	43*	-1	-11	-12	1	-1
CC(=O)Nc1ccc(NC(=O)C(C)OC(=O)c2cccc(S(=O)(=O)N3CCCCCC3)c2)cc1 (centres undefined)	nt	0	7	13	9	19
COc1ccc(NC(=O)c2cc(S(=O)(=O)N3CCCC3)ccc2OC)cc1	5	-7	-18	-9	-4	-5
COc1cc(/C=C(\C#N)c2nc(-c3cc4ccccc4oc3=O)cs2)ccc1O	14	-6	9	4	-11	23
CS(=O)(=O)c1nc(-c2ccco2)cc(C(F)(F)F)n1	61*	nt	-13	2	-71	37
Cc1cc(C(=O)Nc2cccc(O)c2)c(C)o1	35*	2	-8	-10	15	2
O=C(c1nnsc1S(=O)c1ccc(Cl)cc1)N1CCOCC1 (centres undefined)	67*	-4	nt	nt	4	14
Cc1nc2ccc(NC(=O)c3cc([N+](=O)[O-])cc([N+](=O)[O-])c3Cl)cc2s1	58*	-2	6	7	nt	nt
O=C(OCc1cccc(F)c1)c1ccc2c(=O)n3c(nc2c1)CCC3	35*	-21	1	4	2	0
CC1CCN(Cc2c(C(=O)N/N=C/c3cc(Br)ccc3O)nnn2-c2nonc2N)CC1	11	134*	-3	0	-9	31
CCOC(=O)c1c(C)[nH]c(C)c1C(=O)COC(=O)CCc1ccccc1	nt	1	nt	nt	nt	1
N#CCNC1CC(=O)N(c2ccccc2)C1=O (centres undefined)	8	-4	-7	8	34	17
CCC(=O)c1ccc(OCC(O)CNC2CCCC2)cc1 (centres undefined)	24	16*	5	9	14	14
COC(=O)c1c(C)oc(C)c(C(=O)OC)c1=O	22*	1	-4	6	9	8
Cn1nc(C(=O)NNC(=O)Cc2ccc(S(=O)(=O)N3CCOCC3)s2)c2ccccc2c1=O	nt	-8	nt	nt	nt	nt
CN1CCN(C(=O)CN(C)S(=O)(=O)c2cc(Cl)ccc2Cl)CC1	-6	1	-7	-4	-4	17
Cc1ccc(-n2nc(C(=O)NCc3ccc(C)o3)c3c4ccccc4n(C)c3c2=O)cc1	38*	-10	6	10	-5	11
CC1(C)Cc2c(ccc3ccccc23)C(c2cc3ccccc3oc2=O)=N1	34*	1	3	-13	-8	-12
Cc1ccc(C(=O)NC(=C(Cl)Cl)S(=O)(=O)c2ccc(C)cc2)cc1	30	0	-1	-10	-24	31
COC(=O)CSc1nnc(-c2ccc(S(=O)(=O)N3CCCC3)cc2)n1C	42*	3	17	24	18	2
COC(=O)c1cn(NC(=O)Cc2ccc(Cl)cc2)c(=O)c2ccccc12	16	0	7	10	4	10
COc1ccc(N2C(=O)CC(N(C)CCc3ccc(OC)c(OC)c3)C2=O)cc1 (centres undefined)	41*	-1	8	3	-9	20
Cc1ccc(S(=O)(=O)c2c(CO)c(-c3ccccc3)nn2C)cc1	9	-6	-3	5	13	31
CCN(CC)CCNC(=S)Nc1ccc2nc(N3CCOCC3)cc(C)c2c1	3	-12	4	8	20	15

Bioassay records: PubChem, several laboratories
